The values below come from the supplement of paper PMC6135742.

SMILES strings stand for the structures. “And” between values parts separate entries of the source, which are not always exact repeats. Identical values can stand only once. Counter-ions that a name gives are not always drawn. ± gives the standard deviation of the averaged measurements. In all, about 2,600 compounds were measured (“MBP+ mature oligodendrocyte number relative to DMSO vehicle control”: median about -0.34, highest 2% from about 13 on). Only a selection was taken, and the highest values are over-represented in it overall.

This experiment concerns jimpy (Plp1 jimpy) mouse iPSC-derived oligodendrocyte progenitor cells. The experiment can be described thus: MBP+ mature oligodendrocyte number relative to DMSO vehicle control (SDs above negative control mean); higher = more surviving jimpy oligodendrocytes (rescue). Conditions: 10 µM; 3 days. On the procedure: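 Primary phenotypic screen of >3,000 bioactive compounds (Selleck L1700 and Sigma LO1280 libraries) at a single dose of 10 µM. Compounds were added to jimpy (Plp1 mutant) mouse iPSC-derived OPCs at the start of thyroid hormone-induced oligodendrocyte differentiation, one well per compound in 384-well plates. After 3 days cells were stained for MBP, Sox10 and DAPI and imaged with an Operetta system. MBP+ oligodendrocyte number and total cell number were expressed as the number of SDs above the mean of the DMSO negative control on the same plate (n=16 control wells per plate). Hits were defined as >=4 SD for oligodendrocytes and >=2 SD for total cells.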
For the compound `O=C1Cc2cc(CCN3CCN(c4nsc5ccccc45)CC3)c(Cl)cc2N1` [Ziprasidone HCl], the “MBP+ mature oligodendrocyte number” value is 21.9.
For the compound `O=C1Cc2cc(CCN3CCN(c4nsc5ccccc45)CC3)c(Cl)cc2N1` [Ziprasidone hydrochloride monohydrate], the “MBP+ mature oligodendrocyte number” value was found to be 11.7.
With `O=C1CCc2ccc(OCCCCN3CCN(c4cccc(Cl)c4Cl)CC3)cc2N1` [Aripiprazole] the figure was 5.11; with `COc1ccc(-c2oc3c(CC=C(C)C)c(O)cc(O)c3c(=O)c2O)cc1` [Icaritin], -3.18.
With `COc1cc(N2CCC(N3CCN(C)CC3)CC2)ccc1Nc1ncc(Cl)c(Nc2ccccc2S(=O)(=O)C(C)C)n1` the figure was under -6.7; with `Cn1cnc2c(NCc3ccccc3)nc(NCCO)nc21` [Olomoucine], 1.83; with `CC(C)NCC(O)c1ccc(O)c(O)c1` (racemic) [(±)-Isoproterenol hydrochloride], 0.225.
With `Nc1cc2c(ncn2CCOCP(=O)(O)O)c(=O)[nH]1` [PMEG hydrate] the figure was -1.5; with `O.O=[Si]=O.O=[Si]=O.O=[Si]=O.O=[Si]=O.[O]=[Mg].[O]=[Mg].[O]=[Mg]`, -1.01; with `NC(N)=N/N=C/c1ccccc1Cl` [Sephin-1], 1.29.
In the case of `CCC(C)(C)c1ccc(CC(C)CN2C[C@@H](C)O[C@@H](C)C2)cc1` (some centres not stated) [Amorolfine HCl], the “MBP+ mature oligodendrocyte number” value is 28.8.
As for `Fc1ccc2[nH]c(CN3CCN(c4ccccn4)CC3)cc2c1`, the figure is -1.89; as for `O=C(O)CCCCC1CCSS1` (racemic) [(±)-alpha-Lipoic Acid], -1.6.
As for `O=C(O)Cc1cccc(OCCCN(Cc2cccc(C(F)(F)F)c2Cl)CC(c2ccccc2)c2ccccc2)c1`, the figure is 24.5; as for `CN(CCCOc1ccc(Cc2ccccc2)cc1)CCC(=O)O`, 0.896; as for `CC1(C)CCC2=C(O1)c1ccccc1C(=O)C2=O` [beta-Lapachone], under -3.97.
In the case of `CC1(C)CCC2=C(O1)c1ccccc1C(=O)C2=O` [Beta-Lapachone], the “MBP+ mature oligodendrocyte number” value was -6.18.
As for `CC(C)(Oc1ccc(Cl)cc1)C(=O)O` [Clofibric Acid], the figure is 2.94; as for `CC(C)(C)C(=O)C(Oc1ccc(Cl)cc1)n1ccnc1` (configuration not stated) [Climbazole], 38.6; as for `CCOC(=O)C(C)(C)Oc1ccc(Cl)cc1` [Clofibrate], 0.667.
With `C[C@H](CCC(=O)NCCS(=O)(=O)O)[C@H]1CC[C@H]2[C@@H]3[C@H](O)C[C@@H]4C[C@H](O)CC[C@]4(C)[C@H]3C[C@H](O)[C@]12C` [Sodium Taurocholate hydrate] the figure was -0.433; with `Cc1cc(C)c(CNC(=O)c2cc(-c3ccc(CN4CCOCC4)cc3)cc3c2cnn3C2CCCC2)c(=O)[nH]1`, 30.2; with `CCN(c1cc(-c2ccc(CN3CCOCC3)cc2)cc(C(=O)NCc2c(C)cc(C)[nH]c2=O)c1C)C1CCOCC1`, 8.01.
With `CCCc1cc(C)[nH]c(=O)c1CNC(=O)c1cc(-c2ccc(N3CCN(C(C)C)CC3)nc2)cc2c1cnn2C(C)C` the figure was under -6.35.
Regarding `CCc1cc2c(cc1N1CCC(N3CCOCC3)CC1)C(C)(C)c1[nH]c3cc(C#N)ccc3c1C2=O`, the “MBP+ mature oligodendrocyte number” value was -2.2.
With `NC(=O)[C@@H](CCC(F)(F)F)N(Cc1ccc(-c2ncon2)cc1F)S(=O)(=O)c1ccc(Cl)cc1` the figure was 4.21.
As for `CCn1c(=O)c2c(nc(/C=C/c3ccc(OC)c(OC)c3)n2C)n(CC)c1=O` [Istradefylline], the figure is -4.18; as for `Cn1cc(C2=C(c3cn(CCCSC(=N)N)c4ccccc34)C(=O)NC2=O)c2ccccc21` [Ro 31-8220 Mesylate], -5.25; as for `Cn1cc(/C=C2\C(=O)Nc3cccnc32)c2ccccc21`, -3.63.
Take `Cn1cc(C2=C(c3ccc(Cl)cc3Cl)C(=O)NC2=O)c2ccccc21`: the “MBP+ mature oligodendrocyte number” value was 22.4 and 12.6.
As for `Cc1[nH]c2ccccc2c1CCNCc1ccc(/C=C/C(=O)NO)cc1` [Panobinostat (LBH589)], the figure is under -6.7; as for `CN(CC[C@@H](Oc1ccc(C(F)(F)F)cc1)c1ccccc1)CC(=O)[O-].[Li+]`, 0.588; as for `Clc1ccc(COC(Cn2ccnc2)c2ccc(Cl)cc2Cl)c(Cl)c1` (configuration not stated) [Miconazole], -1.9.
As for `Clc1ccc(C(Cn2ccnc2)OCc2c(Cl)cccc2Cl)c(Cl)c1` (configuration not stated) [Isoconazole nitrate], the figure is 22.9; as for `Clc1ccc(COC(Cn2ccnc2)c2ccc(Cl)cc2Cl)c(Cl)c1` (configuration not stated) [Miconazole Nitrate], -3.62; as for `Clc1ccc(COC(Cn2ccnc2)c2ccc(Cl)cc2Cl)cc1` (configuration not stated) [Econazole nitrate], 5.37.
With `COc1ccc(C2(CNC(=O)c3ccc(NC(=O)c4ccco4)cc3)CCOCC2)cc1` the figure was -2.6; with `CC(Cc1ccc(O)c(O)c1)(NN)C(=O)O` (stereo not drawn) [S-(-)-Carbidopa], -1.01.
In the case of `Cc1nccn1CC1CCc2c(c3ccccc3n2C)C1=O` (configuration not stated) [Ondansetron HCl], the “MBP+ mature oligodendrocyte number” value worked out at 12.8.
Consider `Nc1cc(Cl)c(NC2=NCCN2)c(Cl)c1` [p-Aminoclonidine hydrochloride], for which the “MBP+ mature oligodendrocyte number” value was -0.786.
With `CNC(=O)CN(CCN(CCN(CC(=O)[O-])CC(=O)NC)CC(=O)[O-])CC(=O)[O-].[Gd+3]` [Gadodiamide], the “MBP+ mature oligodendrocyte number” value is under -5.15.
With `C#C[C@]1(O)CC[C@H]2[C@@H]3CCc4cc(OC)ccc4[C@H]3CC[C@@]21C` [Mestranol] the figure was 12.8; with `C#C[C@]1(O)CC[C@H]2[C@@H]3CCc4cc(O)ccc4[C@H]3CC[C@@]21C` [Ethinyl Estradiol], 0.433.
As for `C#C[C@]1(O)CC[C@H]2[C@@H]3CCC4=CC(=O)CC[C@@H]4[C@H]3CC[C@@]21C` [Norethindrone], the figure is 6.57; as for `O=C(Nc1ccc2c(c1)CCN(Cc1ncn[nH]1)C2)c1ccccc1-c1ccc(C(F)(F)F)cc1`, 2.
With `c1ccc2c(c1)CCC[C@H]2Nc1nc2ccccc2[nH]1` [NS8593 hydrochloride] the figure was -0.125.
Consider `NC(=O)NO` [Hydroxyurea], for which the “MBP+ mature oligodendrocyte number” value amounted to 0.603 ± 0.14.
For the compound `CO[C@H]1C[C@@H]2CC[C@@H](C)[C@@](O)(O2)C(=O)C(=O)N2CCCC[C@H]2C(=O)O[C@H]([C@H](C)C[C@@H]2CC[C@@H](O)[C@H](OC)C2)CC(=O)[C@H](C)/C=C(\C)[C@@H](O)[C@@H](OC)C(=O)[C@H](C)C[C@H](C)/C=C/C=C/C=C/1C` [Rapamycin (Sirolimus)], the “MBP+ mature oligodendrocyte number” value was -5.74.
As for `Cc1cc(NC(=O)Nc2ccc(N(C)C)cc2)c2cc(F)cc(F)c2n1`, the figure is 29.4; as for `COc1ccc(Cl)cc1NC(=O)Nc1cc(C)nc2ccccc12`, -4.52; as for `Cc1ccc(F)c(NC(=O)Nc2ccc(-c3cccc4[nH]nc(N)c34)cc2)c1` [Linifanib (ABT-869)], -5.74.
On to `CN1c2ccccc2C(=O)N2CCc3c([nH]c4ccccc34)C21` (stereo in doubt) [Evodiamine], for which the “MBP+ mature oligodendrocyte number” value was -2.4.
With `Cc1ccc(NCCCc2ccccc2)c(N)c1` the figure was under -6.35; with `CC(C)S(=O)(=O)N[C@H]1CCOC[C@@H]1c1ccc(-c2ccc(C#N)s2)cc1`, -3.15.
As for `CO[C@@H](C(=O)N1Cc2[nH]nc(NC(=O)c3ccc(N4CCN(C)CC4)cc3)c2C1)c1ccccc1`, the figure is -6.61; as for `CC(=O)[C@H]1CC[C@H]2[C@@H]3CCC4=CC(=O)CC[C@]4(C)[C@H]3CC[C@]12C` [Progesterone], 15.4 ± 7.2; as for `C[C@]12C[C@H](O)[C@H]3[C@@H](CCC4=CC(=O)CC[C@@]43C)[C@@H]1CC[C@@H]2C(=O)CO` [Corticosterone], 1.49.
As for `CC(=O)[C@H]1CC[C@H]2[C@@H]3C=CC4=CC(=O)CC[C@@]4(C)[C@@H]3CC[C@]12C` [Dydrogesterone], the figure is 0.153; as for `O=C1NC(=O)c2c1c(-c1ccccc1)cc1[nH]c3ccc(O)cc3c21`, under -3.97; as for `CC1(C)NC(=O)N(c2ccc([N+](=O)[O-])c(C(F)(F)F)c2)C1=O` [Nilutamide], -0.755.
For the compound `CNC(=O)c1ccc(N2C(=S)N(c3cnc(C#N)c(C(F)(F)F)c3)C(=O)C23CCC3)cc1F`, the “MBP+ mature oligodendrocyte number” value stood at 5.74.
With `CNC(=O)c1ccc(N2C(=S)N(c3ccc(C#N)c(C(F)(F)F)c3)C(=O)C2(C)C)cc1F` [Enzalutamide (MDV3100)] the figure was 16.6; with `N=C(N)SCCc1c[nH]cn1` [Imetit dihydrobromide], -0.363.
`Cc1ccc(NC(=O)c2ccc(CN3CCN(C)CC3)cc2)cc1Nc1nccc(-c2cccnc2)n1` [Imatinib Mesylate (STI571)]: the “MBP+ mature oligodendrocyte number” value was -5.56.
In the case of `Cc1cc(-c2ncc(CC(=O)Nc3ccc(-c4cnccn4)cn3)cc2C)ccn1`, the “MBP+ mature oligodendrocyte number” value amounted to 13.8.
With `Cc1ccc(NC(=O)c2ccc(CN3CCN(C)CC3)cc2)cc1Nc1nccc(-c2cccnc2)n1` [Imatinib (STI571)] the figure was -4.36; with `O=C(Nc1cccnc1)c1cc(-c2ccnc(F)c2)ccc1OCc1ccccc1`, -0.282; with `Cc1cc(-c2ccc(CC(=O)Nc3ccc(-c4cccnc4)cc3)cc2)ccn1`, 23.2.
As for `COC[C@H](NC(=O)c1cnc(C)s1)C(=O)N[C@@H](COC)C(=O)N[C@@H](Cc1ccccc1)C(=O)[C@@]1(C)CO1` [Oprozomib (ONX 0912)], the figure is -5.76; as for `COc1cc2c(cc1O)[C@@H](Cc1ccc(O)c(Oc3ccc(C[C@@H]4c5cc(OC)c(OC)cc5CCN4C)cc3)c1)N(C)CC2` [Daurisoline], under -3.85.
With `Nc1nc2c(ncn2[C@@H]2O[C@H](CO)[C@@H](O)[C@@H]2O)c(=O)[nH]1` [Ara-G hydrate] the figure was -0.925; with `Nc1ncnc2c1ncn2C1CCCC1` [9-cyclopentyladenine], -1.18.
Take `COc1cc2c(cc1-c1c(C)noc1C)ncc1[nH]c(=O)n([C@H](C)c3ccccn3)c12`: the “MBP+ mature oligodendrocyte number” value was under -6.01.
Take `Nc1nccc2c1ncn2[C@@H]1O[C@H](CO)[C@@H](O)[C@H]1O` [3-deazaadenosine]: the “MBP+ mature oligodendrocyte number” value is -1.07.
With `O=C(CCCN1CCC(O)(c2ccc(Cl)cc2)CC1)c1ccc(F)cc1` [Haloperidol] the figure was 2.36 ± 1.1.
As for `O=C1[C@H](CC[C@H](O)c2ccc(F)cc2)[C@@H](c2ccc(O)cc2)N1c1ccc(F)cc1` [Ezetimibe], the figure is 2.95; as for `OC(CN1CCC(Cc2ccc(F)cc2)CC1)c1ccc(Cl)cc1` (configuration not stated) [Eliprodil], 13.4.
